# Compound: C#CCNC(=O)CCSSCCC(=O)NCCc1ccc(C=O)c(C=O)c1
# Experiment: lysine labeling ratio R10:1 (500 µM / 50 µM probe), SILAC-ABPP in living cells; higher = lower intrinsic lysine reactivity toward the probe, active = 2 or less
# Details: HeLa; probe concentrations 500 vs 50 µM
# Method in brief: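 For each lysine, R is the median over forward and reverse replicates of the filtered median MS1 peptide ratio of high probe to low probe. The probe, an alkyne-tagged, disulfide-linked lysine probe, was given at 500 µM or 50 µM to living SILAC light and heavy HeLa cells in PBS at room temperature, with label swaps. Values are capped at 20.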
# UniProt P50454, sequence (P50454 whole entry): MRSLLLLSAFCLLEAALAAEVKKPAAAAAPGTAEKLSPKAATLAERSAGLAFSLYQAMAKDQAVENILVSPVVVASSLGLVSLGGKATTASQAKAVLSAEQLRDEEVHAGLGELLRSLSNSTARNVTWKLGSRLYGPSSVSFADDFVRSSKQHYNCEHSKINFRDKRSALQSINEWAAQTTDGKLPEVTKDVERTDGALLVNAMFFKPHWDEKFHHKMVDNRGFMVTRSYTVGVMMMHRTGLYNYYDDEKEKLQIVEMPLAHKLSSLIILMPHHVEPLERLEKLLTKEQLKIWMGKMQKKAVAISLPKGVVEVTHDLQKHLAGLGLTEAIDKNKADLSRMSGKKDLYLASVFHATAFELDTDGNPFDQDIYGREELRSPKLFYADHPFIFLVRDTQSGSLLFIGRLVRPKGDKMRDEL
# UniProt Q14974, sequence (Q14974 whole entry): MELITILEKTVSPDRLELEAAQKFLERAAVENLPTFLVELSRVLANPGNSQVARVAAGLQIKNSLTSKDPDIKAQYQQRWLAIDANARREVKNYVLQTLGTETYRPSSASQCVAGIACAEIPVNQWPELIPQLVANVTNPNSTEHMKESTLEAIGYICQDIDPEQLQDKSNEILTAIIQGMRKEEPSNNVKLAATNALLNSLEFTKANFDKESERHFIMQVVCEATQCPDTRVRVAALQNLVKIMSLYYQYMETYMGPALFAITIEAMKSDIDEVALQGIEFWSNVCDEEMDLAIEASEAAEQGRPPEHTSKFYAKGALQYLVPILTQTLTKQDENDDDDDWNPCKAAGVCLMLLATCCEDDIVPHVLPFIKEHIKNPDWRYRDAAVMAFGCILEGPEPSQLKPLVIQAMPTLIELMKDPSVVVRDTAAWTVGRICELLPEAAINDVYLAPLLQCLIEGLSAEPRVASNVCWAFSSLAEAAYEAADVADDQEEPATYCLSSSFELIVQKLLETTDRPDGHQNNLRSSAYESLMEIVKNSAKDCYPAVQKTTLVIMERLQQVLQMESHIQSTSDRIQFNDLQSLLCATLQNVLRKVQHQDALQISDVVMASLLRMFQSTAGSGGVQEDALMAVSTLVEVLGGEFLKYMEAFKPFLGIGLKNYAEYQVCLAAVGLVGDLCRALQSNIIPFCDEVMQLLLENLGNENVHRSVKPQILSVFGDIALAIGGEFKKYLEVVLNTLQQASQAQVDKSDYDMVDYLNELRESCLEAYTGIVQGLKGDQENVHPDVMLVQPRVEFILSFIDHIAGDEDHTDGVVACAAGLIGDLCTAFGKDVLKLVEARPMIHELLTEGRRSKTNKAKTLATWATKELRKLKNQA
# UniProt P38646, sequence (P38646 whole entry): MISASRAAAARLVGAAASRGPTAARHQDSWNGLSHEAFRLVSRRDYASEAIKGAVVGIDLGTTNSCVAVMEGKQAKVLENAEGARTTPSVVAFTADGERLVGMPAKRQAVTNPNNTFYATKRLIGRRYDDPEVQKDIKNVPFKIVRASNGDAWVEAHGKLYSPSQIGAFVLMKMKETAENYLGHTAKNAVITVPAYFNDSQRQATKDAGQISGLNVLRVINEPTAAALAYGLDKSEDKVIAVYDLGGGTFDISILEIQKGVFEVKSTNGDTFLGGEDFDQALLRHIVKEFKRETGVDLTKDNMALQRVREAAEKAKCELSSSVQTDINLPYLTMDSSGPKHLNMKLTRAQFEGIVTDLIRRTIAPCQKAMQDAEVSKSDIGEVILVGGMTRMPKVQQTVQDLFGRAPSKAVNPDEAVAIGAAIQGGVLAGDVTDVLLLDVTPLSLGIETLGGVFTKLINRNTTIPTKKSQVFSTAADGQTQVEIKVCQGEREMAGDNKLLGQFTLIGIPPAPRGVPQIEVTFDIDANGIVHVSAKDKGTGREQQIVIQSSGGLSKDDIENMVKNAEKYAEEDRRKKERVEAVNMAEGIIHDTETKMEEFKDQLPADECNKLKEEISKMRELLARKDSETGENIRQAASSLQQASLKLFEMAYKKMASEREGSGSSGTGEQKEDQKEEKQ
# UniProt O15260, sequence (O15260 whole entry): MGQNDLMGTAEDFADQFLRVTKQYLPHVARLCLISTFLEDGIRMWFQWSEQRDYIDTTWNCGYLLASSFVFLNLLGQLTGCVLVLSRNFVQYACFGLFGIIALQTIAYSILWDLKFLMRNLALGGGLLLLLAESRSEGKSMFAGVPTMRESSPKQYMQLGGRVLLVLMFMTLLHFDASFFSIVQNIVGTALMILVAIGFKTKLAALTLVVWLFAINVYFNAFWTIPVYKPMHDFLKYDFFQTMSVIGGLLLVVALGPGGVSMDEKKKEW
# UniProt P08195, sequence (P08195 whole entry): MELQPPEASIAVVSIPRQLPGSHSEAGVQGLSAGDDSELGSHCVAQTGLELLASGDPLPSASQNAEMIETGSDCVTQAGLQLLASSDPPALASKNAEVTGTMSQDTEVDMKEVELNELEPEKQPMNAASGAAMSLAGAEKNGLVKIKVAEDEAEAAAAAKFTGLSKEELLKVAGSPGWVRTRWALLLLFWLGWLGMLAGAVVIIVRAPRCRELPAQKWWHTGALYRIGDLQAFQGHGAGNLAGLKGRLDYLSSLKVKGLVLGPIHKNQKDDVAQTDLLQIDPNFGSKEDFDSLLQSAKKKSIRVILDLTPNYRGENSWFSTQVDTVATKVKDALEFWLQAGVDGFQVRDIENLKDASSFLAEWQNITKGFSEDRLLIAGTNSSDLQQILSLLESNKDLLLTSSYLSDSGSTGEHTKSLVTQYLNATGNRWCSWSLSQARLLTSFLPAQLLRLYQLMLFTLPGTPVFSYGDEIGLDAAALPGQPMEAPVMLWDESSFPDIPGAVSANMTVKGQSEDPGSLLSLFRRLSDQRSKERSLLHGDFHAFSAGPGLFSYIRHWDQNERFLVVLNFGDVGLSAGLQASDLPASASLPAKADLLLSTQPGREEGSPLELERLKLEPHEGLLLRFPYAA
# UniProt Q01974, sequence (Q01974 whole entry): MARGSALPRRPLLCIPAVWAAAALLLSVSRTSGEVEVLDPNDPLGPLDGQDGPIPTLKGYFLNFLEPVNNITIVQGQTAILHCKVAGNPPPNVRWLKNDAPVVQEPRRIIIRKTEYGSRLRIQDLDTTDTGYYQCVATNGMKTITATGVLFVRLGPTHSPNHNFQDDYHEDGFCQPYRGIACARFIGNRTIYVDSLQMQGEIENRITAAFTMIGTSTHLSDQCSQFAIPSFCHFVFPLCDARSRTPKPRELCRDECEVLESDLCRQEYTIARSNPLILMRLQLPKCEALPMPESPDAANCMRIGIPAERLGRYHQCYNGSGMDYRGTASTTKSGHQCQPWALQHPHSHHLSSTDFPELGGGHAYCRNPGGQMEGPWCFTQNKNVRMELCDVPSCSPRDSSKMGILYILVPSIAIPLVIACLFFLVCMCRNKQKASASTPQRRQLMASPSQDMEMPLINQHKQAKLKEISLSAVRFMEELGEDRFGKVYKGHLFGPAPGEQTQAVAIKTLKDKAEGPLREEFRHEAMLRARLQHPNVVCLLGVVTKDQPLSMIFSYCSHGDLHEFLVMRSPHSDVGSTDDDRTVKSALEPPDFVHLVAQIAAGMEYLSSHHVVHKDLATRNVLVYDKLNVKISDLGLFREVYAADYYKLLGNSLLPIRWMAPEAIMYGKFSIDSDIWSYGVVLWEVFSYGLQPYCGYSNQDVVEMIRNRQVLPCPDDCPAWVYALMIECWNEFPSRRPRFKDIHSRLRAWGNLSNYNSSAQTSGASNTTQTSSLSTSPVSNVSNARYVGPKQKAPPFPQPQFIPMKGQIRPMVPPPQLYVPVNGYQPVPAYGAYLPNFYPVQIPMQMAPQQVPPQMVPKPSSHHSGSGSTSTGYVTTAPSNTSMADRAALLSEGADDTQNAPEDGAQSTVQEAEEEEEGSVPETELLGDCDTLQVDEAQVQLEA
# UniProt P41250, sequence (P41250 whole entry): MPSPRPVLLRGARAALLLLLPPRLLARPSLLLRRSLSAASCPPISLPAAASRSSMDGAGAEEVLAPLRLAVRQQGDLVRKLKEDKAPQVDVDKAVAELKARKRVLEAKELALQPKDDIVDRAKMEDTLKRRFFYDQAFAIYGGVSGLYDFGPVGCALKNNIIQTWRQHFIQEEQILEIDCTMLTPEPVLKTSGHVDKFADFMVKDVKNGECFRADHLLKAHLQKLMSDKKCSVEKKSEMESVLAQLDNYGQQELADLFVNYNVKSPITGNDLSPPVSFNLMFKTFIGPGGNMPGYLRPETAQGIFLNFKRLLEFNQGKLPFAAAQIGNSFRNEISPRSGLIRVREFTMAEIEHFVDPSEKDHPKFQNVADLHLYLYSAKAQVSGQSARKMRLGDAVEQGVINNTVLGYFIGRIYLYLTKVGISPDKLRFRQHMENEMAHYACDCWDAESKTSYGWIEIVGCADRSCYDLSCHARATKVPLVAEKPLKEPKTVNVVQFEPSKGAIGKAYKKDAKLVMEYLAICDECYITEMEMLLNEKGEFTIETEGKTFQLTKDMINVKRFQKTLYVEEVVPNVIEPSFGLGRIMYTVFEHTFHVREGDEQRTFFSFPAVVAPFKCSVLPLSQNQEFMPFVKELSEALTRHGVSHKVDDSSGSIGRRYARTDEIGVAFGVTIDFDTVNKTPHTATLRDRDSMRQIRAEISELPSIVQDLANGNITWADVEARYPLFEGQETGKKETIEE
# UniProt Q9H6B4, sequence (Q9H6B4 whole entry): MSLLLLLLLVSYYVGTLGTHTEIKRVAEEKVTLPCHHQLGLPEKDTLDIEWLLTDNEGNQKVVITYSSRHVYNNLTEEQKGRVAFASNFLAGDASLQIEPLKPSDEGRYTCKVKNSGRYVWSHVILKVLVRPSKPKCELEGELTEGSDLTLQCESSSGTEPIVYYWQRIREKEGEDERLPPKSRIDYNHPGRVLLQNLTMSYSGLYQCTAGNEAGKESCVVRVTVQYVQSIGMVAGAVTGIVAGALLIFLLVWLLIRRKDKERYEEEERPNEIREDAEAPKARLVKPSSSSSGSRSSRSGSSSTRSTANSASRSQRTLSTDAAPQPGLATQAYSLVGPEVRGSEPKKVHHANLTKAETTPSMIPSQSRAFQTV
row,Target,lysine labeling ratio R10:1
1,CLMP (lysine site: K172) (UniProt Q9H6B4),4.28 (inactive)
2,ITGA2 (lysine site: K261) (UniProt P17301),1.26 (active)
3,PLXND1 (lysine site: K310) (UniProt Q9Y4D7),3.11 (inactive)
4,SURF4 (lysine site: K22) (UniProt O15260),3.81 (inactive)
5,SLC3A2 (lysine site: K299) (UniProt P08195),6.33 (inactive)
6,RPL14 (lysine site: K85) (UniProt P50914),1.23 (active)
7,ARPC2 (lysine site: K275) (UniProt O15144),2.12 (inactive)
8,SERPINH1 (lysine site: K413) (UniProt P50454),4.84 (inactive)
9,CLPTM1 (lysine site: K224) (UniProt O96005),1.69 (active)
10,FOLR1 (lysine site: K136) (UniProt P15328),7.36 (inactive)
11,CTTN (lysine site: K272) (UniProt Q14247),1.57 (active)
12,SLC9A3R1 (lysine site: K227) (UniProt O14745),3.96 (inactive)
13,CORO1C (lysine site: K329) (UniProt Q9ULV4),1.19 (active)
14,KRT18 (lysine site: K119) (UniProt P05783),6.22 (inactive)
15,UniProt P41250 (lysine site: K646),2.94 (inactive)
16,UniProt Q15046 (lysine site: K479),1.78 (active)
17,HSPA9 (lysine site: K625) (UniProt P38646),3.75 (inactive)
18,SERPINH1 (lysine site: K217) (UniProt P50454),1.17 (active)
19,EGFR (lysine site: K489) (UniProt P00533),1.31 (active)
20,UniProt Q9UHN6 (lysine site: K887),1.21 (active)
21,UniProt P62913 (lysine site: K159),2.96 (inactive)
22,ROR2 (lysine site: K382) (UniProt Q01974),1.95 (active)
23,KPNB1 (lysine site: K211) (UniProt Q14974),2.19 (inactive)

# From the supplement of paper PMC11001985
